{"source": "PubChem BioAssay (Tox21)", "note": "Records with an inconclusive call do not appear. A number with no mark means an inactive call. Active and inactive are the calls of the source. Calls follow the shape of the dose curve; as a rule, active = well fitted cell-killing curve with a large enough effect in the repeat runs; inconclusive = weak or mixed curves, or effect the other way; inactive = no such curve, though single readings can be large or run the other way. % is scaled to controls: 0 for no effect and ±100 for the full control effect; potency is read from the fitted curve at half-maximal effect."}
{"experiment": "qHTS assay to identify small molecule agonists of the estrogen receptor alpha (ER-alpha) signaling pathway in the presence of an antagonist - cell viability counter screen (AID 1259386);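 also: cells exposed to compounds for 22 h at 37 °C before the viability read; nearly all actives have a fitted effect of over 30% in size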", "conditions": "VM7Luc4E2 viability, CellTiter-Fluor fluorescence, 22 h; series mostly up to 92.4 µM; activity change, negative = cytotoxicity: at the top concentration", "source_text": "National Center for Advancing Translational Sciences [NCATS]\nNIH Chemical Genomics Center [NCGC]\nU.S. Environmental Protection Agency [EPA]\nNational Institutes of Environmental Health Sciences [NIEHS]\nNational Toxicology Program [NTP]\nU.S. Food and Drug Administration [FDA]\nEstrogen receptor (ER), a member of nuclear hormone receptor plays an important role in development, metabolic homeostasis and reproduction. Two subtypes of ER, ER-alpha and ER-beta, have similar expression patterns with some uniqueness in both types. Endocrine disrupting chemicals (EDCs) and their interactions with steroid hormone receptors like ER causes disruption of normal endocrine function. Therefore, it is important to understand the effect of environmental chemicals in ER signaling pathway. For identifying ER agonists, VM7Luc4E2 cell line has been used in the current assay.\nVM7Luc4E2 cell line (provided by Denison MS, University of California) endogenously expresses full-length ER-alpha and is stably transfected with a plasmid containing four estrogen responsive elements (ERE) upstream of a luciferase reporter gene. This current screening for measuring luciferase reporter gene activity using VM7Luc4E2 cells against Tox21 10K library collection is a confirmation study on agonist mode screening in presence of ER-antagonist (ICI-182,780) at 10.0nM final concentration. The cytotoxicity of the compounds was tested in parallel by measuring the cell viability using CellTiter-Fluor assay system (Promega, Madison, WI) in the same wells.\nTox21 Assay Protocol Summary:\nVM7Luc4E2 cells were cultured in phenol red free assay medium containing 10% charcoal stripped FBS for 5 days prior to the assay. The cells were dispensed at 4,000 cells in 4uL of assay medium per well into white wall/solid-bottom 1536-well plates (Corning Life Sciences, Corning, NY) using a Multidrop Combi (Thermo Fisher Scientific Inc., Waltham, MA) dispenser. After the assay plates were incubated at 37C and 5% CO2 for 24hr, 1uL of 10.0nM (final concentration) ICI-182,780 or assay buffer was added using two separate tips of Flying Reagent Dispenser (FRD, Aurora Discovery, San Diego, CA). Then 23nL of compounds dissolved in DMSO at 15 concentrations and positive controls or DMSO only was transferred to the assay plates by a Pintool station (Wako, San Diego, CA). The assay plates were incubated at 37C and 5% CO2 for 22hr. After 21hr incubation at 37C, 1uL/well CellTiter-Fluor reagent (Promega Corporation, Madison, WI) was added to each well using FRD and after 1hr incubation at 37C and 5% CO2, the fluorescence signal was measured on ViewLux plate reader (PerkinElmer, Shelton, CT)."}
{"smiles": "CCCCOP(=O)(O)OCCCC", "activity change, negative = cytotoxicity": "3.28%"}
{"smiles": "Nc1ccccc1Cl", "activity change, negative = cytotoxicity": "0.977%"}
{"smiles": "c1cc[c]([Hg][c]2ccccc2)cc1", "activity change, negative = cytotoxicity": "1.17%"}
{"smiles": "Cc1cnc[nH]1", "activity change, negative = cytotoxicity": "0.301%"}
{"smiles": "CNNC", "activity change, negative = cytotoxicity": "-4.42%"}
{"smiles": "CC(Oc1ccc(Oc2ncc(C(F)(F)F)cc2Cl)cc1)C(=O)O", "note": "(stereo not given)", "activity change, negative = cytotoxicity": "-0.372%"}
{"smiles": "C[C@@H]1CN(C2CCC(C#N)(c3ccc(F)cc3)CC2)CC[C@]1(C(=O)O)c1ccccc1", "note": "(stereo not given in full)", "activity change, negative = cytotoxicity": "6.96% [at 42.5 µM]"}
{"smiles": "CCOP(=S)(OCC)Oc1nc(Cl)n(C(C)C)n1", "activity change, negative = cytotoxicity": "-2.6%"}
{"smiles": "CC(C)(C)NCC(O)c1cc(Cl)c(N)c(Cl)c1", "note": "(stereo not given)", "Potency": "21.1 µM (active)"}
{"smiles": "O=[N+]([O-])c1ccc2c3c(cccc13)CC2", "activity change, negative = cytotoxicity": "-4.66%"}
{"smiles": "N#CC(Cl)(Cl)Cl", "activity change, negative = cytotoxicity": "1.75%"}
{"smiles": "CC(=O)CC(c1ccc(Cl)cc1)c1c(O)c2ccccc2oc1=O", "note": "(stereo not given)", "activity change, negative = cytotoxicity": "0.295%"}
{"smiles": "c1coc(-c2nc3ccccc3[nH]2)c1", "activity change, negative = cytotoxicity": "0.547%"}
{"smiles": "[As]#[In]", "activity change, negative = cytotoxicity": "-0.633%"}
{"smiles": "CC(C)CP(=S)(S)CC(C)C", "activity change, negative = cytotoxicity": "1.34%"}
{"smiles": "Nc1cnn(-c2ccccc2)c(=O)c1Cl", "activity change, negative = cytotoxicity": "5.92%"}
{"smiles": "c1cc2c(c(N3CCNCC3)c1)OCCO2", "activity change, negative = cytotoxicity": "-2.83% [at 42.5 µM]"}
{"smiles": "COc1cc(OC)nc(NC(=O)NS(=O)(=O)c2ncccc2OCC(F)(F)F)n1", "activity change, negative = cytotoxicity": "-0.126%"}
{"smiles": "CC(COc1ccc(Oc2ccccc2)cc1)Oc1ccccn1", "note": "(stereo not given)", "activity change, negative = cytotoxicity": "-2.37%"}
{"smiles": "CCCSC(=O)N(CCC)CCC", "activity change, negative = cytotoxicity": "4.78%"}
{"smiles": "CCOC(=O)N(C)C(=O)CSP(=S)(OCC)OCC", "activity change, negative = cytotoxicity": "1.38%"}
{"smiles": "CC1(C)CON(Cc2ccccc2Cl)C1=O", "activity change, negative = cytotoxicity": "-2.76%"}
{"smiles": "Cc1ncc2n1-c1ccc(Cl)cc1C(c1ccccc1F)=NC2", "activity change, negative = cytotoxicity": "4.09% [at 42.5 µM]"}
{"smiles": "CC(C(=O)c1ccccc1)N(C)C", "note": "(stereo not given)", "activity change, negative = cytotoxicity": "2.47% [at 42.5 µM]"}
{"smiles": "c1ccc(N2CCNCC2)cc1", "activity change, negative = cytotoxicity": "-3.06% [at 42.5 µM]"}
{"smiles": "N#CCBr", "activity change, negative = cytotoxicity": "-1.47%"}
{"smiles": "O=C1CN2CCOC2(c2ccccc2Cl)c2cc(Cl)ccc2N1", "note": "(stereo not given)", "activity change, negative = cytotoxicity": "1.03% [at 42.5 µM]"}
{"smiles": "N#Cc1c(Cl)cccc1Cl", "activity change, negative = cytotoxicity": "0.323%"}
{"smiles": "BrCCCCCCBr", "activity change, negative = cytotoxicity": "-4.32%"}
{"smiles": "CC(C)CC#N", "activity change, negative = cytotoxicity": "2.52%"}
{"smiles": "CCCCc1c(C)nc(NCC)[nH]c1=O", "activity change, negative = cytotoxicity": "1.36%"}
{"smiles": "CC(=O)[C@H]1CC[C@H]2[C@@H]3CC[C@H]4C[C@H](O)CC[C@]4(C)[C@H]3C(=O)C[C@]12C", "activity change, negative = cytotoxicity": "2.36% [at 42.5 µM]"}
{"smiles": "COc1cc(OC)nc(Oc2cccc(Oc3nc(OC)cc(OC)n3)c2C(=O)O)n1", "activity change, negative = cytotoxicity": "-1.65%"}
{"smiles": "Cc1cc(C)c(C(=O)P(=O)(C(=O)c2c(C)cc(C)cc2C)c2ccccc2)c(C)c1", "activity change, negative = cytotoxicity": "0.308%"}
{"smiles": "CN1C[C@@H](NS(=O)(=O)N(C)C)C[C@@H]2c3cccc4c3c(cn4C)C[C@H]21", "activity change, negative = cytotoxicity": "-11.8% [at 42.5 µM]"}
{"smiles": "O=C(O)c1ccc2[nH]cc(CCCCN3CC=C(c4ccccc4)CC3)c2c1", "activity change, negative = cytotoxicity": "-7.25% [at 42.5 µM]"}
{"smiles": "ClC(Cl)Br", "activity change, negative = cytotoxicity": "1.12%"}
{"smiles": "CNC(=O)Oc1cccc(C(C)C)c1", "activity change, negative = cytotoxicity": "0.929%"}
{"smiles": "Cc1ccccc1CO[C@@H]1C[C@@]2(C(C)C)CC[C@]1(C)O2", "activity change, negative = cytotoxicity": "-5.74%"}
{"smiles": "CNC(=O)Oc1ccccc1C1OCCO1", "activity change, negative = cytotoxicity": "0.648%"}
